# In ChEMBL document CHEMBL3988442, “University of Dundee, Small-Polar-MMV Screening Library” (2021):
# In all, about 48,000 compounds went through this assay and about 13,000 (27%) showed an effect of 50% or more. Some of the results follow.
# Tested on: Wolbachia pipientis
# Experiment: Anti-Wolbachia Cell-Based Screen
# Assay type: functional
# Design: scale not given: in the data most compounds retested in dose-response had high values
# Settings: 5 µM
row,SMILES,Percent Effect
1,CC(=O)OCC1CCCCN1C(=O)c1ccc(Cn2ccnc2)o1 (configuration not stated),0.6554%
2,Cc1nc(COc2ccc(N(C)S(C)(=O)=O)cc2)sc1C,78.79%
3,CC(C)Sc1ncccc1C(=O)NCc1ccoc1,124.5%
4,CCNc1ccnc(NC2CCN(CC(N)=O)CC2)n1,2.921%
5,COc1ncccc1CNC(=O)N1CCC(CN2CCOCC2)CC1,-11.8%
6,NC(=O)C1CCN(C(=O)CSC2CCCc3ccccc32)CC1 (configuration not stated),-6.301%
7,Cn1ccc(C(=O)N2C[C@@H]3CCN(c4cnccn4)C[C@@H]3C2)n1.O=C(O)C(F)(F)F,6.862%
8,O=C(O)[C@@H]1CN(Cc2ccc(-c3cc[nH]n3)s2)C[C@H]1C1CC1,7.901%
9,COCC1c2nnn(CC3CC3)c2CCN1C(=O)c1cccc(F)c1 (configuration not stated),-7.214%
10,Fc1ccc(CN2CCCC2Cn2cncn2)c2ncccc12 (configuration not stated),11.89%
11,COc1cc(-c2nc3c([nH]2)CCCNC3=O)ccc1O,101.7%
12,CNC(=O)NC(=O)CCN1CCN(c2ccc(C(=O)OC)cc2)CC1C (configuration not stated),121.7%
13,COc1ccc(Cl)cc1-n1cnc(CCNC(C)=O)c1,-30.19%
14,O=C(NCC1CCCCO1)c1ccc(-c2ccco2)[nH]c1=O (configuration not stated),3.575%
15,Cc1nc(C)c(CN2CCOC[C@H](Oc3cnccn3)C2)s1,-6.668%
16,COc1cccc(OCC2CCCN(C(=O)CCn3ccnc3)C2)c1 (configuration not stated),-97.21%
17,Cc1ncc(C(=O)N2CCCC(n3cccn3)C2)s1 (configuration not stated),111.9%
18,Cc1ccccc1OCC(=O)N1CC[C@]2(C[C@@H](OCC3CC3)CO2)C1,14.13%
19,CN(CCNS(C)(=O)=O)C(=O)c1ccc(Cl)c(Cl)c1,2.263%

row,SMILES,Percent Effect
1,O=C(O)C(F)(F)F.O=C(O)C(F)(F)F.OCCN1CC2(CCN(CC3CC3)CC2)c2ccccc21,-29.18%
2,Cn1ccc(CN2CCC(CO)CC2)cc1=O,-2.803%
3,CCOC(=O)NCCNC(=O)c1cc(Br)cn1C(C)C,-7.035%
4,CCCN1CCC2(C1)c1ccccc1S(=O)(=O)N2C.O=C(O)C(F)(F)F (configuration not stated),-10.43%
5,CNc1cncc(C2CCCN2Cc2c[nH]cn2)n1 (configuration not stated),-2.81%
6,COc1ncccc1CN1C[C@@H]2C[C@@H](C(=O)NCC3CC3)N(C)[C@@H]2C1,96.26%
7,Fc1ccc2c(c1)nc1n2[C@@H](CNCc2nccs2)COC1,-7.093%
8,O=C(O)C(F)(F)F.O=C(c1cnccn1)N1C[C@@H]2C[C@@H](c3nc(C4CC4)cs3)O[C@@H]2C1,97.61%
9,CC(NC(=O)CN1C=Nc2ccccc2S1(=O)=O)c1ccccc1 (configuration not stated),1.961%
10,CS(=O)(=O)c1ccc(CNC(=O)NCC2CCOC2)cc1 (configuration not stated),-15.52%
11,Cc1nc(CNC(C(=O)N2CCOCC2)c2ccccc2)cs1 (configuration not stated),-4.254%
12,O=C1NCCN2CCN(Cc3ccc(Cl)c(Cl)c3)CC12 (configuration not stated),-5.038%
13,Cc1ccc(CN2CC[C@H](c3nc4cccc(C(N)=O)c4[nH]3)C2)cc1,-7.444%
14,COCCS(=O)(=O)NC(=O)c1nnn(-c2ccc(F)cc2)c1C1CC1,-1.625%
15,O=C(CN(Cc1cccs1)C1CCS(=O)(=O)C1)NC1CCCCC1 (configuration not stated),14.98%
16,Cc1cc(N(C)CCCn2cccn2)nc(-c2cccnc2)n1,95.65%
17,O=C(Nc1ccccc1C(=O)NCCCN1CCOCC1)c1ccco1,10.69%
18,Cc1noc(C)c1CCNc1nccc(CCC(F)(F)F)n1,1.118%
19,Cc1cccc(CN2CCS(=O)(=O)[C@@H]3CCN(S(C)(=O)=O)CC[C@@H]32)n1.O=C(O)C(F)(F)F,-6.526%

row,SMILES,Percent Effect
1,O=C(Cc1ccc(Br)cc1)N1CC(S(=O)(=O)C2CCCCC2)C1,-12.58%
2,CCn1nc(C)c(CCNC(=O)C2CCCN(CC(N)=O)C2)c1C (configuration not stated),-1.587%
3,CC1CCN(c2nc(O)cc(C3CC(=O)N(C4CCCCC4)C3)n2)CC1 (configuration not stated),162.6%
4,C=C(C)COc1cccc(CNCCc2nc(N)cc(O)n2)c1,6.733%
5,O=C(O)[C@@H]1CCN(C(=O)Cc2ccccn2)[C@@H]1c1ccc(F)cc1,124%
6,CC(=O)c1cccc(OCCCC(=O)N(C)Cc2cnc(C)s2)c1,-4.275%
7,CCNC(=O)NCc1cnn(-c2ccc(F)cc2F)c1,-2.386%
8,CC(NC(=O)Cn1cccnc1=O)c1ccc(OC(F)(F)F)cc1 (configuration not stated),5.256%
9,CC(C)(C)OC(=O)Cn1cccc(S(=O)(=O)N2CCCCCC2)c1=O,-1.938%
10,N#CC1(NC(=O)c2nccc3ccccc23)CCSCC1,-2.14%
11,CC(C)N1CCOC(CC(=O)N2CCCN(Cc3cccs3)CC2)C1 (configuration not stated),115.9%
12,CC(=O)N1[C@H](Cn2cncn2)C[C@@H]2CN(C(=O)NC3CC3)CC[C@@H]21,-0.06843%
13,Cc1ncccc1OC1(C(=O)NCCc2ccccn2)CCNCC1,-3.101%
14,CCC1(C(=O)O)CCCN(CCOCc2ccccc2)C1 (configuration not stated),2.602%
15,CN1CCOC(c2cncc(CCC(=O)N(C)C)n2)C1 (configuration not stated),119.8%
16,Cc1ccc(N2Cc3c(CN(C)C)nn(C)c3C2)nn1,-4.068%
17,Cc1cc(C(=O)NC2CCc3c(ccc(=O)n3CC(C)C)C2)no1 (configuration not stated),105.4%
18,Cc1cncc(C(=O)N2CCO[C@H]3[C@H](OCCN(C)C)CC[C@@H]32)c1.O=C(O)C(F)(F)F.O=C(O)C(F)(F)F,111.8%
19,CN(C(=O)CC1=CCCCC1)C1CCCN(CCc2ccccc2)C1 (configuration not stated),7.677%
